Usually AC50 stands for the concentration giving half of the maximal activity seen.

From PubChem BioAssay (EPA / NIEHS) come the findings set out here.

Calls of active or inactive are those of the source. Rule for the calls: active = hit-call score of the fitted dose curve at least 0.9, where 1 is the maximum; inactive = score below 0.9.

Assay [1] can be described thus: ATG_CRE_CIS: Attagene CIS-FACTORIAL HepG2 Assay for human cAMP Responsive Element (CRE) binding protein 3 (AID 2282926). Particulars: HepG2 CRE cis-reporter, Attagene multiplexed mRNA; actives raise or lower the signal. In outline: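 Capillary electrophoresis of 6-FAM-labelled, HpaI-digested PCR products quantified reporter transcripts. These came from HepG2 transiently transfected with cis-element reporters and exposed to test chemicals for 24 hours, with DMSO defining baseline activity.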

The target in assay [2] is CCAAT/enhancer-binding protein beta (Homo sapiens) (UniProt P17676). In words: ATG_C_EBP_CIS: Attagene CIS-FACTORIAL HepG2 Assay for human CCAAT/Enhancer Binding Protein (C/EBP) beta (AID 2282927). To be noted: HepG2 Attagene cis-factorial transcription factor reporter; actives raise or lower the signal. In a few lines:
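Following a 24 h incubation with test chemical, transfected HepG2 cells yielded RNA whose reporter transcripts were quantified by RT-PCR and fluorescent capillary electrophoresis, with DMSO serving as baseline for bidirectional fitting.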

Assay [3] can be described thus: ATG_CMV_CIS: Attagene CIS-FACTORIAL HepG2 Assay for human CMV (Internal Marker) (AID 2282928).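 Note: endpoint acts as a background internal control marker rather than a target.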 Particulars: HepG2 CMV promoter reporter, transcription factor profiling; actives raise or lower the signal. In a few lines:
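Fluorescence intensity of RT-PCR-derived reporter fragments, resolved by capillary electrophoresis, gives the signal. HepG2 liver cells bearing transfected cis-element reporters were treated 24 h; activity in either direction was fit relative to DMSO-treated controls.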

Assay [4] in a line: ATG_DR4_LXR_CIS: Attagene CIS-FACTORIAL HepG2 Assay for human Liver X Receptor (LXR), DR4 submotif (AID 2282929). Particulars: HepG2 Attagene DR4 cis-reporter, mRNA transcription; actives raise or lower the signal. In outline: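 Cells were transfected with multiple reporter transcription units, exposed to chemicals for 24 hours, then lysed for RNA. Reporter mRNA induction was measured by RT-PCR with capillary electrophoresis detection and fitted in both directions relative to DMSO.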

Assay [5] is described as follows: ATG_AP_1_CIS: Attagene CIS-FACTORIAL HepG2 Assay for human Activator Protein 1 (AP-1) (AID 2282931). To be noted: HepG2 Attagene cis-factorial AP-1 reporter mRNA; actives raise or lower the signal. In outline: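 Endogenous transcription-factor activity in human HepG2 liver cells is read through a cis-promoter reporter transcript, sampled 24 h after dosing. Detection uses RT-PCR with capillary electrophoresis; values come from bidirectional fitting relative to DMSO.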

Assay [6] can be described thus: ATG_AP_2_CIS: Attagene CIS-FACTORIAL HepG2 Assay for human Activator Protein 2 (AP-2) (AID 2282932). Particulars: HepG2 AP-2 cis-reporter, Attagene transcription factor profiling; actives raise or lower the signal. In a few lines:
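Cells (HepG2) transfected with promoter-driven reporter constructs, treated 24 h. Total RNA reverse-transcribed, reporter cDNA PCR-amplified, FAM-labelled by primer extension, digested, resolved by capillary electrophoresis. Activity fitted both directions versus DMSO.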

Assay [7] in a line: ATG_BRE_CIS: Attagene CIS-FACTORIAL HepG2 Assay for human Bone Morphogenetic Protein (BMP) Response Element (BRE) (AID 2282933). Particulars: HepG2 BMP response element reporter, Attagene transcription factor profiling; actives raise or lower the signal. In outline: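 HepG2 cells transiently transfected with CIS reporter units (endogenous TF activity, BMP response element), dosed 24 h. Reporter mRNA quantified by RT-PCR, fluorescent labelling and capillary electrophoresis; bidirectional fit vs DMSO baseline.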

For assay [8], the target named is Transcription factor E2F1 (Homo sapiens) (UniProt Q01094). In words: ATG_E2F_CIS: Attagene CIS-FACTORIAL HepG2 Assay for human E2F Transcription Factor 1 (AID 2282935). To be noted: HepG2 Attagene cis-reporter, E2F reporter RNA transcripts; actives raise or lower the signal. In outline:
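First, HepG2 cells were transfected with reporter transcription units. Next, they were dosed for 24 h. Then RNA was isolated, converted to cDNA, PCR-amplified, FAM-labeled, HpaI-digested and analyzed by capillary electrophoresis.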

Assay [9] can be described thus: ATG_E_Box_CIS: Attagene CIS-FACTORIAL HepG2 Assay for human Enhancer Box (E-box) (AID 2282936). Particulars: HepG2 E-box cis-reporter transcription, actives raise or lower the signal. In outline:
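Endogenous transcription factor activity was sensed in human HepG2 liver cells through transfected cis-promoter reporter units. After 24 h of dosing, total RNA was reverse-transcribed and reporter cDNA resolved by capillary electrophoresis.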

Assay [10] is described as follows: ATG_M_61_CIS: Attagene CIS-FACTORIAL HepG2 Assay for M61 Transcription Factor (Internal Marker) (AID 2282937). To be noted: HepG2 Attagene CIS-FACTORIAL M61 internal marker reporter; actives raise or lower the signal. In outline: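 Cells were transfected with reporter units under cis-regulatory promoters, treated with chemicals for 24 h, then lysed for RNA. Reporter transcripts were quantified by RT-PCR and capillary electrophoresis, and activity was fitted bidirectionally against DMSO.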

Assay [11] in a line: ATG_EGR_CIS: Attagene CIS-FACTORIAL HepG2 Assay for human Early Growth Response 1 (EGR1) (AID 2282938). Particulars: HepG2 Attagene CIS-FACTORIAL EGR reporter mRNA; actives raise or lower the signal. In a few lines:
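Endogenous TF activity in HepG2 liver cells was gauged through cis-promoter reporter constructs transiently transfected. After 24 h dosing, reporter mRNA was quantified by RT-PCR and capillary electrophoresis, and curves fitted in both directions versus DMSO.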

A short description of assay [12]: ATG_Ets_CIS: Attagene CIS-FACTORIAL HepG2 Assay for human Erythroblast Transformation Specific (ETS) (AID 2282941). Particulars: HepG2 ETS cis-reporter transcription, actives raise or lower the signal. In outline: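 Multiplexed reporter transcript profiling: HepG2, 24 h treatment, total RNA to cDNA, PCR, 6-FAM labelling, HpaI cut, capillary electrophoresis. Gain- or loss-of-signal fitted against DMSO.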

A short description of assay [13]: ATG_FoxO_CIS: Attagene CIS-FACTORIAL HepG2 Assay for human Forkhead box O (FoxO) (AID 2282943). Particulars: HepG2 Attagene cis-reporter, FoxO element, mRNA; actives raise or lower the signal. In outline:
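Values reflect reporter mRNA induction or loss in HepG2 cells 24 h post-dosing, fitted bidirectionally with DMSO as negative control and baseline. Detection used RT-PCR and fluorescence capillary electrophoresis.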

Assay [14] is described as follows: ATG_GATA_CIS: Attagene CIS-FACTORIAL HepG2 Assay for human GATA Binding Protein (AID 2282944). Particulars: HepG2 GATA cis-element reporter, Attagene multiplex mRNA; actives raise or lower the signal. In outline:
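HepG2 cells transiently transfected with multiplexed cis-element reporter units measure endogenous GATA activity; after 24 h compound exposure, reporter mRNA quantified by RT-PCR and capillary electrophoresis. Changes fitted in both directions vs DMSO.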

Assay [15] is described as follows: ATG_GLI_CIS: Attagene CIS-FACTORIAL HepG2 Assay for human Zinc Finger Protein GLI1 (AID 2282945). To be noted: HepG2, Attagene cis-factorial reporter mRNA, GLI element; actives raise or lower the signal. In a few lines:
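HepG2 cells transiently transfected with cis-promoter multiplexed reporter units report endogenous transcription factor activity. After 24 h chemical exposure, reporter mRNA was quantified by RT-PCR, 6-FAM labelling, HpaI digestion and capillary electrophoresis, with bidirectional fitting against DMSO.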

Assay [16] in a line: ATG_ISRE_CIS: Attagene CIS-FACTORIAL HepG2 Assay for human Interferon Regulatory Factor 1 (IRF1) binding to an Interferon-Stimulated Response Element (ISRE) (AID 2282948). To be noted: HepG2 ISRE cis-reporter (Attagene), mRNA transcription readout; actives raise or lower the signal. In outline: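 Signal reflects induction or loss of ISRE-linked reporter mRNA in transiently transfected HepG2 cells after a 24 h treatment, detected by fluorescent RT-PCR fragments on capillary electrophoresis and normalised to DMSO.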

Assay [17] is described as follows: ATG_M_32_CIS: Attagene CIS-FACTORIAL HepG2 Assay for M32 Transcription Factor (Internal Marker) (AID 2282949).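 Note: background control marker of the multiplexed CIS panel rather than a real target.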 To be noted: HepG2 Attagene cis-factorial M32 reporter, mRNA; actives raise or lower the signal. In a few lines:
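HepG2 human liver cells transiently transfected with cis-promoter-driven multiple reporter transcription units, dosed 24 h. Reporter mRNA quantified by RT-PCR, FAM-labelled primer extension, HpaI digest and capillary electrophoresis; bidirectional fit versus DMSO baseline.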

A short description of assay [18]: ATG_M_06_CIS: Attagene CIS-FACTORIAL HepG2 Assay for M06 Transcription Factor (Internal Marker) (AID 2282950). Particulars: HepG2 Attagene CIS-FACTORIAL M06 internal marker reporter; actives raise or lower the signal. In a few lines:
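Internal background marker within multiplexed cis-reporter HepG2 system. Cells transiently transfected, dosed 24 h; reporter mRNA measured by RT-PCR, HpaI digestion and capillary electrophoresis. Bidirectional fit relative to DMSO.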

Assay [19] addresses Paired box protein Pax-6 (Homo sapiens) (UniProt P26367). In words: ATG_Pax6_CIS: Attagene CIS-FACTORIAL HepG2 Assay for human Paired Box 6 (PAX6) (AID 2282956). Particulars: HepG2 CIS-FACTORIAL PAX6 reporter transcription, RNA readout; actives raise or lower the signal. In outline: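 Values derive from bidirectional curve fitting of reporter mRNA signal relative to DMSO. HepG2 cells bearing transfected cis-regulated MRTUs were exposed for 24 h; transcripts were read by RT-PCR and capillary electrophoresis.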

A short description of assay [20]: ATG_PXRE_CIS: Attagene CIS-FACTORIAL HepG2 Assay for human Pregnane X Receptor Element (PXRE) (AID 2282957). Particulars: HepG2 Attagene CIS-FACTORIAL PXRE reporter, mRNA; actives raise or lower the signal. In outline: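 Fluorescent capillary electrophoresis of amplified reporter cDNA gave the signal, collected 24 h after dosing HepG2 cells that held transfected cis-element reporter constructs.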

CCAAT/enhancer-binding protein beta (Homo sapiens), sequence (P17676 whole entry, looked up): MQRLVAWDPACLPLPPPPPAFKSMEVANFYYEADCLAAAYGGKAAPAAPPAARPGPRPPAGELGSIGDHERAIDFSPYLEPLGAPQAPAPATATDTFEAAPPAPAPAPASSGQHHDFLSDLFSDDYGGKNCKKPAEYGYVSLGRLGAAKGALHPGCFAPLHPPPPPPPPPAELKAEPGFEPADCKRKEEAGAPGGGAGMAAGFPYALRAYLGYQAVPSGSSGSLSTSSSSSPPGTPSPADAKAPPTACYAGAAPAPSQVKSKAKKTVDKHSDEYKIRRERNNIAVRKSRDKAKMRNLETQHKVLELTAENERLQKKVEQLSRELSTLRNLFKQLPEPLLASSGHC
Paired box protein Pax-6 (Homo sapiens), sequence (P26367 whole entry, looked up): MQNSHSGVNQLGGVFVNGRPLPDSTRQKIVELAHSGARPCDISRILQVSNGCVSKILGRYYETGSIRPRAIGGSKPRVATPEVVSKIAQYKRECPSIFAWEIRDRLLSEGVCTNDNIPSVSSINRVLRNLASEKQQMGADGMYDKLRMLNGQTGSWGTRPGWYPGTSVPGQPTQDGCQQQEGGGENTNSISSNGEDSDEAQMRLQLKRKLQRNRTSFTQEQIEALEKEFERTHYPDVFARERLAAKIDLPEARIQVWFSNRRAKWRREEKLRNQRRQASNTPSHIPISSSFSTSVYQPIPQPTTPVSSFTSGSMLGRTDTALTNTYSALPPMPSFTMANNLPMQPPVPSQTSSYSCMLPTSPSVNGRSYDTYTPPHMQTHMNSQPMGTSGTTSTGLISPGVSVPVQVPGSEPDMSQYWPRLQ
Transcription factor E2F1 (Homo sapiens), sequence (Q01094 whole entry, looked up): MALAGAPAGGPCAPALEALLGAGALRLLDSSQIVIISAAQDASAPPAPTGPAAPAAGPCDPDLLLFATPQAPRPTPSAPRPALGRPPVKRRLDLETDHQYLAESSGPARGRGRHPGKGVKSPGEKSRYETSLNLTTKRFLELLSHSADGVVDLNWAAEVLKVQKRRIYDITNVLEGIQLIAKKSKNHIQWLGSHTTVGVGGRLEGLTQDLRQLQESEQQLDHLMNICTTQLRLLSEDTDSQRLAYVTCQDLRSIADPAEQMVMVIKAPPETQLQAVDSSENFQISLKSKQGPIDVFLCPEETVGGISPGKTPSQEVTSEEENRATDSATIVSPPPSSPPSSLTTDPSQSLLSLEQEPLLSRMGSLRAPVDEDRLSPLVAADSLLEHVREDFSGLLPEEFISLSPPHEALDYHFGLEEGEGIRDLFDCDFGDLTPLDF

For `CC(O)(P(=O)(O)O)P(=O)(O)O`, the call in assay [1], in assay [2], in assay [3], in assay [4], in [5] and in assay [6] was inactive. The outcome in assay [7], in assay [8], in assay [9], in assay [10], in [11] and in [12] was inactive. The call in assay [13], in assay [14], in [15], in assay [16], in [17] and in assay [18] was inactive. Also, the call in assay [19] and in [20] was inactive.

On to `OCCN(CCO)c1cccc(Cl)c1`, for which the outcome in assay [1], in assay [2], in assay [3], in assay [4], in [5] and in assay [6] was inactive. For the same compound, the compound was classed as inactive in assay [7], in assay [8], in assay [9], in assay [10], in assay [11] and in assay [12]. In addition, the outcome in [13], in assay [14], in assay [15], in assay [16], in assay [17] and in [18] was inactive. In addition, the result in assay [19] was inactive. In addition, in assay [20], the AC50 was 52.4 µM (active).

For the compound `CC1=C(CC(=O)O)c2cc(F)ccc2/C1=C\c1ccc(S(C)=O)cc1` (stereo not given), the outcome in assay [1], in assay [2], in [3], in assay [4], in assay [5] and in assay [6] was inactive. Moreover, the outcome in assay [7], in assay [8], in [10], in assay [11], in assay [12] and in [13] was inactive. Moreover, the call in [14], in assay [15], in [17], in [18] and in [19] was inactive. For the same compound, the AC50 in assay [9] was 43.4 µM (active); in assay [16], 44.9 µM (active); in assay [20], 5.37 µM (active).

Turning to `NC(=O)c1ccc(N)cc1`, the result in assay [1], in [2], in assay [3], in [4], in assay [5] and in [6] was inactive. Moreover, the compound was called inactive in [7], in assay [8], in assay [9], in assay [10], in assay [11] and in assay [12]. The compound was called inactive in assay [13], in assay [14], in assay [15], in assay [16], in [17] and in assay [18]. The compound was called inactive in assay [19] and in assay [20].

On to `C/C=C(\C)C(=O)OCC/C=C\CC`, for which the outcome in assay [1], in assay [2], in assay [3], in [4], in assay [5] and in assay [6] was inactive. The compound was classed as inactive in [7], in assay [8], in assay [9], in assay [10], in assay [11] and in [12]. In addition, the result in [13], in assay [14], in assay [15], in assay [16], in [17] and in assay [18] was inactive. The compound was called inactive in assay [19] and in assay [20].

Turning to `CN(C)Cc1cc(C(C)(C)C)c(O)c(C(C)(C)C)c1`, the compound was classed as inactive in assay [1], in assay [2], in assay [3], in assay [4], in assay [5] and in [6]. The call in assay [7], in assay [8], in [9], in [10], in assay [11] and in [12] was inactive. Moreover, the compound was called inactive in assay [13], in assay [14], in assay [15], in [16], in [17] and in assay [18]. Besides, in assay [19], the result was inactive. Besides, in assay [20], the AC50 was 3.41 µM (active).

`NC(N)=Nc1nc(CSCCC(N)=NS(N)(=O)=O)cs1`: the compound was classed as inactive in [1], in [2], in assay [3], in assay [4], in assay [5] and in assay [6]. Moreover, the compound was classed as inactive in [7], in [8], in assay [9], in [10], in assay [11] and in assay [12]. The compound was called inactive in assay [13], in assay [14], in assay [15], in assay [16], in assay [17] and in [18]. In addition, the result in assay [19] and in assay [20] was inactive.
